Results on 13 targets are retold here after the supplement of paper PMC11006884.

Targets with a hit are over-represented here; the source holds about 6,500 in all. About 2% of all pairs of compound and target were hits. A number with no mark means an inactive call.

Compound in this test: COC(=O)C#Cc1ccccc1 [methyl 3-phenylpropiolate]
Description: log2 ratio of iodoacetamide-alkyne labeling of the cysteine site, DMSO over compound (competition); higher = stronger covalent engagement of the cysteine by the compound, active = 1 or more. Particulars: 500 µM; treatment time 1 h; system: HEK293T cell lysate. Summed up:
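Three replicates, each with duplicate channels, were prepared from HEK293T lysate (2 mg/mL) treated with vehicle or electrophile at 500 µM for 1 h at ambient temperature. Iodoacetamide alkyne was then applied for 1 h, and samples were clicked to sCIP-TMT reagents, pooled, trypsin-digested overnight at 37 °C, enriched on streptavidin, acid-eluted and analysed on Orbitrap Eclipse LC-MS/MS with FAIMS, with FragPipe quantification. The log2 competition ratio per cysteine is the mean control-channel divided by the mean compound-channel reporter intensity. Cysteines quantified in only one replicate were left out.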

UniProt P49327, sequence (P49327 whole entry, looked up): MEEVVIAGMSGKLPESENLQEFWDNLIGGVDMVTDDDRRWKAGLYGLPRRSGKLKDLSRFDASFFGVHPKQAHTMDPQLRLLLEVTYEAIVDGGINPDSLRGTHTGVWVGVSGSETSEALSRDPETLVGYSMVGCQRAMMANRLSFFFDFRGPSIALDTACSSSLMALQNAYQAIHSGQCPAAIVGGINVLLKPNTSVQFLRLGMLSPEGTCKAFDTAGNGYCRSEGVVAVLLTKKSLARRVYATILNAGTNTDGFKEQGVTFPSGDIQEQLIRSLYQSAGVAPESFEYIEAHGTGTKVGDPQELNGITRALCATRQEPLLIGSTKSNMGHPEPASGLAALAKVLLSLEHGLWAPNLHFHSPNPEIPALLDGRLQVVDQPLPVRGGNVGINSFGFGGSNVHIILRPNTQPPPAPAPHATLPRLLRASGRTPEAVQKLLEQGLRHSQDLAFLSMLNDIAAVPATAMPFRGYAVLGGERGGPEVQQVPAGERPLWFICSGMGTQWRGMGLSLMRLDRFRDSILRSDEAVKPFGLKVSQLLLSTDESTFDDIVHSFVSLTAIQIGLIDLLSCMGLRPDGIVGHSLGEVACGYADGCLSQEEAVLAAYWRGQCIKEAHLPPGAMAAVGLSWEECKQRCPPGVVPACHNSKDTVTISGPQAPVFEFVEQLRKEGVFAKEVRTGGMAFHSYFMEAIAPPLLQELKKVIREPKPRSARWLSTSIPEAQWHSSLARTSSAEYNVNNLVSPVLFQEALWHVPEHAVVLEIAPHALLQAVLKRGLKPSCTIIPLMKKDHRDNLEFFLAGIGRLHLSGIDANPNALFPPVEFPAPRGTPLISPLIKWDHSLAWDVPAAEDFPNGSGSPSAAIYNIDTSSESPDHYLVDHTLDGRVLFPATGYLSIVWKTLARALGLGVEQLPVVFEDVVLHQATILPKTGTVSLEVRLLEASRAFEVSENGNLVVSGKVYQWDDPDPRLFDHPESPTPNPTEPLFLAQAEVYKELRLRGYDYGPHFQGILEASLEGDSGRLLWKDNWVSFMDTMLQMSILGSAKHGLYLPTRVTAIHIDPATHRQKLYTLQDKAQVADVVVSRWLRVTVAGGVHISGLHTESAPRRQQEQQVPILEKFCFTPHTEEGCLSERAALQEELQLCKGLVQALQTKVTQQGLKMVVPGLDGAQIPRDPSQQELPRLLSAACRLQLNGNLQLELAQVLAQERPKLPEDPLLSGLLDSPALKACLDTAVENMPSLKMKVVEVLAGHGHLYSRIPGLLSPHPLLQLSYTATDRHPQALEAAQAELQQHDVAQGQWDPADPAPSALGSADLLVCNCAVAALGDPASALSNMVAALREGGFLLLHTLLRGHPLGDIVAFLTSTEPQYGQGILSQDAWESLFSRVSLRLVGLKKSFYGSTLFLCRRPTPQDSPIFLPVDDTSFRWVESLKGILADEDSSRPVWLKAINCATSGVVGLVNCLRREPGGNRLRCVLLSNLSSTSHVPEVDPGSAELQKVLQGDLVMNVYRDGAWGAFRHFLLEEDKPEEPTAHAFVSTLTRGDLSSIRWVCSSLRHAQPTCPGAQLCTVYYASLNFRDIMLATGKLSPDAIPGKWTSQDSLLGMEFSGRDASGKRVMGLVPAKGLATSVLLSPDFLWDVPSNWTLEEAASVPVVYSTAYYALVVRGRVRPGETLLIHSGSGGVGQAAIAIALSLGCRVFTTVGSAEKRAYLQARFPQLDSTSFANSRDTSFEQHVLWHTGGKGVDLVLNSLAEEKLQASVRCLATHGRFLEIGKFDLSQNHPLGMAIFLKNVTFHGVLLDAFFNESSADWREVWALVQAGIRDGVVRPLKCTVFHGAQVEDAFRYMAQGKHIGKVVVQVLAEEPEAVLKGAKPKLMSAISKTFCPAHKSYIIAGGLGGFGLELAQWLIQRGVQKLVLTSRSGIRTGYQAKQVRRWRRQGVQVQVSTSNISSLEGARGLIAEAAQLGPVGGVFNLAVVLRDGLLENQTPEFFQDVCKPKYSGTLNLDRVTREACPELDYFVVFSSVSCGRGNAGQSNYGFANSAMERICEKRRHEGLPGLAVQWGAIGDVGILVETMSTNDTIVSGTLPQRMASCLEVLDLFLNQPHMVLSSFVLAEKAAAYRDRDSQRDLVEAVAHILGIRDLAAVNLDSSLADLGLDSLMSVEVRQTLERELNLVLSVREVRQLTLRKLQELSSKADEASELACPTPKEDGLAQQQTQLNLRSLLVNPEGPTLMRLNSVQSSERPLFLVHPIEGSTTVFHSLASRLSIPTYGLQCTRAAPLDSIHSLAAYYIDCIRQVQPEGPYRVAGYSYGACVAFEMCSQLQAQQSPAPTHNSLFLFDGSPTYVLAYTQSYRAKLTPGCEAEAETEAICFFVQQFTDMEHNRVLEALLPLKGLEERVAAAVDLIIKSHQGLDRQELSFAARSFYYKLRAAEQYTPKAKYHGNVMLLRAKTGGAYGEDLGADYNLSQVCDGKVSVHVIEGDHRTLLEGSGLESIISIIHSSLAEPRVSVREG
UniProt P30566, sequence (P30566 whole entry): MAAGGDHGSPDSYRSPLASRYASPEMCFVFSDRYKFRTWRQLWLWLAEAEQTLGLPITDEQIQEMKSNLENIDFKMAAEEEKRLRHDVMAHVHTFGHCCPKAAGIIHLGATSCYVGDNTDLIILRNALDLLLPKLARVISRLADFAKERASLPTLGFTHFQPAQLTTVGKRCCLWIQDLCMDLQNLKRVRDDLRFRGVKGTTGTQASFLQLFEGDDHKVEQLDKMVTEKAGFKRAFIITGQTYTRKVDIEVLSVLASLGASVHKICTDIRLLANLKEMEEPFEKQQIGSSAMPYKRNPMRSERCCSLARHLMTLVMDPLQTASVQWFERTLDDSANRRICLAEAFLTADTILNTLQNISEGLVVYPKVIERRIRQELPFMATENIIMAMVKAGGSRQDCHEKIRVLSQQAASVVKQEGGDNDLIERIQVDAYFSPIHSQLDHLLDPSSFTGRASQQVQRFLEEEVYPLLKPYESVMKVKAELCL
UniProt P35579, sequence (P35579 whole entry, looked up): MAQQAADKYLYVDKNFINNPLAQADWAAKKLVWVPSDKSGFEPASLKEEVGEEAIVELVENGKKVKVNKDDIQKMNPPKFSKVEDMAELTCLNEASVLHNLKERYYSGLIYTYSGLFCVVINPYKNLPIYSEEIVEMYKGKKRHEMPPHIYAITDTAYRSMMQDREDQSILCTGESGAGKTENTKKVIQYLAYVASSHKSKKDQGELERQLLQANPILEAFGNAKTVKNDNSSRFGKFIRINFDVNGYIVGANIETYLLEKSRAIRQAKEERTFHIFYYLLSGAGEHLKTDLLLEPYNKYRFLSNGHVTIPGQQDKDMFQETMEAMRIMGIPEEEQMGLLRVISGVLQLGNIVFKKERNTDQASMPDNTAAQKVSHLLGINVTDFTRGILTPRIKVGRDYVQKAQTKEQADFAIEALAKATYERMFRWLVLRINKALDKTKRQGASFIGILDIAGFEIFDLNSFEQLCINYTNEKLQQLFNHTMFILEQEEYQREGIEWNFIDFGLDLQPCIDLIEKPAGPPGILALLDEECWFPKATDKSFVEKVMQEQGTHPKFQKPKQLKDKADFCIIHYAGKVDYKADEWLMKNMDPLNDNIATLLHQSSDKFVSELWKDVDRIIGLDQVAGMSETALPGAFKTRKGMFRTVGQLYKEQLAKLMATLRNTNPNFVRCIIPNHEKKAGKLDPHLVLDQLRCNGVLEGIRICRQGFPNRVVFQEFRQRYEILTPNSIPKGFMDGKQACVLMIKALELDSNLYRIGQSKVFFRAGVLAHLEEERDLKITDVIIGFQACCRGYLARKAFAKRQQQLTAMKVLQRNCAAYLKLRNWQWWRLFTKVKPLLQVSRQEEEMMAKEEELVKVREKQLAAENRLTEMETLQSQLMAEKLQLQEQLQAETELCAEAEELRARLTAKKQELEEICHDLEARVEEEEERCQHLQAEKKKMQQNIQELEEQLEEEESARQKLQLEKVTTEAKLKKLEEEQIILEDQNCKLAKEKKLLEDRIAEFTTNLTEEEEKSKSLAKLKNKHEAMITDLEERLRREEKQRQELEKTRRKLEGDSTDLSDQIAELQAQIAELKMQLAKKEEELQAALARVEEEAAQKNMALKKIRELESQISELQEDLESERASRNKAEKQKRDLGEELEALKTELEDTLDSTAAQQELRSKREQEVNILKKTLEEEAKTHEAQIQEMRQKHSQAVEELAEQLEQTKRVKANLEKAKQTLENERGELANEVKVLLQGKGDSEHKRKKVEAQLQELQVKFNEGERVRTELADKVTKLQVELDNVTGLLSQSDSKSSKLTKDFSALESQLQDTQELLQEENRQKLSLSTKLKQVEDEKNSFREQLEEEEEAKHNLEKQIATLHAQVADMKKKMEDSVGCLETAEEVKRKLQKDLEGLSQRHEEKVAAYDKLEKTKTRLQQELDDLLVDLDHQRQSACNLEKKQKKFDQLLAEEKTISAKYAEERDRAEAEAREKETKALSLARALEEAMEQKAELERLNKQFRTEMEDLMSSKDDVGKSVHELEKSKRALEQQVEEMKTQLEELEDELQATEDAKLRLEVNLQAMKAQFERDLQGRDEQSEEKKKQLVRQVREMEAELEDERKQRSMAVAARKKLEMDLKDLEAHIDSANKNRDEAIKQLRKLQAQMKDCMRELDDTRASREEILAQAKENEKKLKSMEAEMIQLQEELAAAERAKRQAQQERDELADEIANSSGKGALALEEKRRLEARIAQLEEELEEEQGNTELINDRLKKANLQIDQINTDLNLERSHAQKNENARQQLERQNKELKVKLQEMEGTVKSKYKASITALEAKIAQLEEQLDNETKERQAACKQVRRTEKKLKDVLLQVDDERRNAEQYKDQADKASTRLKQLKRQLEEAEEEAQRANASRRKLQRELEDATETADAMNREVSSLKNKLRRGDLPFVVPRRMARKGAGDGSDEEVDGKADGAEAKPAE

With FASN C1186 (UniProt P49327), the “log2 ratio of iodoacetamide-alkyne labeling” value (from here on “log2 ratio”) is -0.0549.
Then HSPA4L C167 (UniProt O95757), with -0.00119; and EEF2 C557 (UniProt P13639), with -0.298; and CAPZA2 C111 (UniProt P47755), with 0.0355.
For HSP90AB1 C521 (UniProt P08238), the “log2 ratio” value was 0.298.
Consider ADSL C27 (UniProt P30566), for which the “log2 ratio” value was 0.0306.
With IQGAP1 C781 (UniProt P46940), the “log2 ratio” value is 0.821.
As for HNRNPM C694 (UniProt P52272), the “log2 ratio” value is 0.0717.
TCEA1 C271 (UniProt P23193): the “log2 ratio” value is -0.116.
Take ANXA7 C363 (UniProt P20073): the “log2 ratio” value is 0.0125.
As for PRKAR2A C128 (UniProt P13861), the “log2 ratio” value is 0.00919.
For the target ANXA7 C327 (UniProt P20073), the “log2 ratio” value was 0.191.
Turning to MYH9 C1379 (UniProt P35579), the “log2 ratio” value was 0.164.
